Laboratory results from PubChem BioAssay (NCI).
The panel holds about 79,000 compounds, 15% with a hit somewhere; the sample as a whole holds those more often. Active and inactive are the calls of the source. No stated cut-off is given here; in the data, active means growth inhibition above about 70%; inactive means the rest.

test: NCI Yeast Anticancer Drug Screen. Data for the sgs1 mgt1 strain (AID 161);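 further: 0% = growth of cultures given vehicle only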; conditions: S. cerevisiae sgs1 mgt1 strain, at 50.0 µM, hits give high values
Summary of the method: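 Inhibition of yeast growth, normalised to vehicle-treated controls, is reported for a strain bearing genetic alterations in DNA damage repair.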

| SMILES | growth inhibition |
| --- | --- |
| CC(C)CC(C)OC(=O)Cc1ccccc1 (centres undefined) | 31.1% (inactive) |
| CNC(=O)Oc1ccc(Br)cc1Br | -2.6% (inactive) |
| Fc1ccccc1N=C=S | 5.65% (inactive) |
| Cc1cc(C)c(C(=O)O)c(C)c1.[Hg] | 99.7% (active) |
| COc1ccccc1P(=S)(c1ccccc1)c1ccccc1 | 17.6% (inactive) |
| CC1CN1C1=C(Br)C(=O)C(N2CC2C)=C(Br)C1=O (centres undefined) | 84% (active) |
| Nc1ccc2c(c1)[O][Sn]([c]1ccccc1)([c]1ccccc1)[O]C2=O | 89.1% (active) |
| CCOC(=O)CNCCC1(CC)C(=O)NC(=O)NC1=O | 2.15% (inactive) |
| [N-]=[N+]=CC(=O)c1ccc(Cl)cc1 | 14% (inactive) |
| C[C@@H]1C[C@@H]2c3cccc4c3c(cn4CO)C[C@H]2N(C)C1 | 28.6% (inactive) |
| O=[N+]([O-])c1ccc(O)c(C=NCCN=Cc2cc([N+](=O)[O-])ccc2O)c1.[Ni+2] | -3.9% (inactive) |
| CC(C)OP(=O)(OCCCO)C(Cl)Cl (centres undefined) | 1.1% (inactive) |
| C1CC[N-]CC1.CN(C)P(=O)(N(C)C)N(C)C.OO.OO.[O]=[Mo] | 15.6% (inactive) |
| CCC1(CC)C(=O)NC(=O)[N]([Sn]([CH3])([CH3])[N]2C(=O)NC(=O)C(CC)(CC)C2=O)C1=O | 7.05% (inactive) |
| Cl.[O-]c1cccc2cccnc12.[O-]c1cccc2cccnc12.[O-]c1cccc2cccnc12.[O-]c1cccc2cccnc12.[Ti+4] | 92.8% (active) |
| CC(Cc1ccc2c(c1)OCO2)NCC(O)c1ccc(O)c(O)c1 (centres undefined) | 18.2% (inactive) |
| C[C@@]12CC/C(=N\OCC(=O)O)C=C1CC[C@H]1C2CC[C@]2(C)C1CC[C@H]2O (some centres undefined) | -14.6% (inactive) |
| NC(N)=NN(N=O)C1CCCCC1 | -7.85% (inactive) |
| S=C([SH2+])[SH2+].S=C([SH2+])[SH2+].[Pt+2].c1ccc(C[P+](c2ccccc2)(c2ccccc2)c2ccccc2)cc1 | 36.2% (inactive) |
| O=C1OC[C@@H]2Cc3c([nH]c4ccccc34)[C@@H](c3cc(O)c(O)c(O)c3)N12 | 20.8% (inactive) |

| SMILES | growth inhibition |
| --- | --- |
| COC(=O)CCSP(=S)(Oc1ccccc1)Oc1ccccc1 | 12.3% (inactive) |
| CC(C)CCCC(C)C1CCC2C3CC=C4CC([Se][As](C)C)CCC4(C)C3CCC12C (centres undefined) | 8.55% (inactive) |
| Oc1ccccc1/C=N/C(O)C(Cl)(Cl)Cl (centres undefined) | 34.9% (inactive) |
| CCOC(=O)COc1cc(Cl)c(S(=O)(=O)F)cc1Cl | 97.3% (active) |
| CCCCC(CC)COP(OCC(CC)CCCC)OCC(CC)CCCC (centres undefined) | -18.9% (inactive) |
| CCC(=O)[O-].CCC(=O)[O-].N.N.N.N.[Co+3].[O-][Cl+3]([O-])([O-])[O-] | -9.1% (inactive) |
| CCC1(CCNC(=O)CCl)C(=O)NC(=O)NC1=O | 6.8% (inactive) |
| COc1ccc(CC(C)=O)cc1OC | 19% (inactive) |
| CS(=O)(=O)C(Cl)Cl | 0.75% (inactive) |
| O=[N+]([O-])c1cc(Br)c(O)c(Br)c1 | 5.15% (inactive) |
| O=S(=O)(F)c1cccc(Cl)c1C[P+](c1ccccc1)(c1ccccc1)c1ccccc1 | 13.7% (inactive) |
| CC(C(=O)c1ccccc1)N(C)Cc1ccccc1 (centres undefined) | 6.75% (inactive) |
| CN1C(=O)C(=CN(C)c2ccccc2)C(=O)N(C)C1=O | 23.7% (inactive) |
| NC1(C(=O)O)CCCC1 | -15.2% (inactive) |
| Cc1nccc2c1[nH]c1ccccc12 | -15.4% (inactive) |
| CC(C)(C)NCC(COc1ccc([N+](=O)[O-])cc1)OP(c1ccccc1)c1ccccc1 (centres undefined) | 2.25% (inactive) |
| O/N=C(/C(=N/O)c1ccccc1)c1ccccc1.O/N=C(/C(=N/O)c1ccccc1)c1ccccc1.[Ni] | 5.05% (inactive) |
| NC(N)=N/N=C1\C(=O)N(c2cccc([N+](=O)[O-])c2)C(=O)C1C(=O)Nc1cccc([N+](=O)[O-])c1 (centres undefined) | -17.1% (inactive) |
| CC(=O)CCNC1(c2ccccc2)CCCCC1 | -2.65% (inactive) |
